Data published in article PMC5540273 (PLoS ONE, 2017).

Columns and labels:
Conditions in all cases: concentration: 1 μM, replicates: in singlicate; n = 1
MYO3A = test system: MYO3A
MYO3B = test system: MYO3B
NDR1 = test system: T1, NDR1
T1 construct: gene STK38

NDR2 = test system: NDR2
NEK10 = test system: NEK10
NEK11 = test system: NEK11
NEK1 = test system: NEK1
NEK2 = test system: NEK2
NEK3 = test system: NEK3
NEK4 = test system: NEK4
NEK5 = test system: NEK5
NEK6 = test system: NEK6
NEK7 = test system: NEK7
NEK9 = test system: NEK9
NIK = test system: T2, NIK
T2 construct: gene MAP3K14

NIM1 = test system: T3, NIM1
T3 construct: gene MGC42105

NLK = test system: NLK
OSR1 = test system: T4, OSR1
T4 construct: gene OXSR1

PAK1 = test system: PAK1
PAK2 = test system: PAK2
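Further: KINOMEscan kinase panel screen.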

SMILES	%Inh (MYO3A) [%]	%Inh (MYO3B) [%]	%Inh (NDR1) [%]	%Inh (NDR2) [%]	%Inh (NEK10) [%]	%Inh (NEK11) [%]	%Inh (NEK1) [%]	%Inh (NEK2) [%]	%Inh (NEK3) [%]	%Inh (NEK4) [%]	%Inh (NEK5) [%]	%Inh (NEK6) [%]	%Inh (NEK7) [%]	%Inh (NEK9) [%]	%Inh (NIK) [%]	%Inh (NIM1) [%]	%Inh (NLK) [%]	%Inh (OSR1) [%]	%Inh (PAK1) [%]	%Inh (PAK2) [%]
CSc1ccc(-c2nc3n(c2-c2ccncc2)CCC3)cc1 [SKF-105561]	1	8	21	4	0	36	0	3	23	6	0	1	3	0	0	18	23	19	0	39
Cc1ccc(-c2nc(Nc3ccncc3)c3ccccc3n2)s1 [GSK189015]	0	0	0	0	4	0	0	20	5	0	9	1	16	15	4	0	53	9	11	11
Nc1ncnc2occ(-c3ccc4c(c3)CCN4C(=O)Cc3cc(F)ccc3F)c12 [GSK2645446]	26	0	11	0	1	2	0	70	0	0	22	0	0	4	17	8	0	0	0	4
CNc1cc(-c2ccc3c(N)n[nH]c3c2)nc(N)n1 [GSK2224810]	41	0	16	19	0	0	0	0	2	0	14	0	0	0	26	20	27	0	0	0
COC(=O)c1cccc(NC(=O)NC2CCN(c3ccnc(Nc4ccc(OC)cc4)n3)C2)c1 (stereo not shown) [GSK1379746]	1	0	0	0	24	8	0	0	14	0	23	0	0	0	8	53	35	0	0	0
O=c1cc(N2CCOCC2)nc2n(Cc3cccc(Cl)c3Cl)c3ccccc3n12 [GSK2299009]	0	6	33	0	9	0	0	14	3	8	30	4	20	24	0	2	25	11	0	5
O=C(Nc1n[nH]c2nc(-c3ccco3)c(Br)cc12)C1CCN(Cc2ccccc2)C1.O=C(O)[C@H](O)[C@@H](O)C(=O)O (stereo not shown) [SB-742034]	17	7	8	17	0	1	0	5	47	8	0	1	11	0	0	0	0	5	3	35
COc1cccc(C2=C(Nc3cc(Cl)c(O)c(Cl)c3)C(=O)NC2=O)c1 [SB-390767]	0	0	0	0	30	1	0	100	13	28	7	0	0	0	4	1	0	15	2	15
c1ccc(-c2ccnc3[nH]ccc23)cc1 [SB-693578]	36	0	1	12	30	0	0	74	19	0	8	0	0	0	43	26	23	30	0	0
Cn1cncc1-c1cc2c(Nc3ccc(OCc4ccccc4)cc3)ncnc2cn1 [GW281179]	10	0	10	0	17	13	0	0	0	5	26	0	0	45	3	21	29	14	10	19
Cc1ccccc1-c1cc(-c2c[nH]nc2-c2ccccn2)ccn1 [GW680061]	0	0	0	0	4	11	0	0	0	11	9	0	0	0	28	18	15	9	0	5
Cn1cnc2c(N)ncnc21 [SKF-97623]	2	15	0	3	0	0	0	0	19	0	0	0	0	0	41	3	0	0	3	5
COc1cc2ncnc(Nc3cccc(Br)c3)c2cc1OC.Cl [GI230329]	20	0	26	12	21	41	0	0	6	0	11	0	0	4	29	26	33	16	29	20
COc1cccc(CNC(=O)NC2CCN(c3ccnc(Nc4ccc(F)cc4)n3)C2)c1 (stereo not shown) [GSK1379723]	0	0	0	0	0	0	0	18	5	22	21	0	2	0	24	14	3	10	1	0
CCCCc1nn2ncccc2c1-c1ccnc(NC2CC2)n1 [GW684374]	23	0	8	10	0	0	3	0	0	0	4	0	0	4	0	1	68	0	6	0
CC(C)c1ccc(O)cc1Nc1ccnc2ccc(C(F)(F)F)cc12 [GW482059]	0	0	0	0	0	22	0	2	0	0	0	0	0	0	0	0	0	1	0	6
O=C1NC(=O)C(c2ccc(Cl)cc2)=C1Nc1cccc(Cl)c1 [SB-317651]	5	8	12	0	0	0	0	0	16	0	6	0	0	0	5	12	0	0	2	17
Cc1ccc(NC(=O)c2ccc(Cl)cc2)cc1-c1ccc(C(=O)Nc2ccncc2)cc1 [GSK1398467]	16	0	0	0	0	0	0	5	15	0	0	0	0	0	3	5	38	0	0	0
Cc1c(Cn2c(C)c(C)n3c(=O)cc(N4CCOCC4)nc23)cccc1C(F)(F)F [GSK2328680]	0	0	0	2	0	5	0	8	0	19	0	0	0	12	9	11	12	11	0	0
COc1ccc(Nc2nccc(N3CCC(NC(=O)C(C)c4ccc(Cl)cc4)C3)n2)cc1 (stereo not shown) [GSK1379735]	0	7	0	0	7	0	0	13	0	10	32	0	6	2	12	13	14	0	16	38
